Measured values: PubChem BioAssay AID2796 (The Scripps Research Institute Molecular Screening Center, 2010)
In all, about 320,000 compounds went through this assay and about 8,000 (2.5%) were called active. Cut-off read from the data, not from the text of the source: active = activation above about 47%; inactive = the rest. This excerpt belongs to a sample that is enriched for actives.

What follows are molecules tested against Aryl hydrocarbon receptor (Homo sapiens) (UniProt P35869) (assay: AHR activators, primary screen, cell-based, luminescence, luciferase reporter, human (AID 2796;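 note: 0% = vehicle wells and 100% = reference agonist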)). Conditions: AHR-responsive luciferase reporter cells, at 5 µM, hits give high values.
Sequence of Aryl hydrocarbon receptor (Homo sapiens) (P35869 whole entry, looked up): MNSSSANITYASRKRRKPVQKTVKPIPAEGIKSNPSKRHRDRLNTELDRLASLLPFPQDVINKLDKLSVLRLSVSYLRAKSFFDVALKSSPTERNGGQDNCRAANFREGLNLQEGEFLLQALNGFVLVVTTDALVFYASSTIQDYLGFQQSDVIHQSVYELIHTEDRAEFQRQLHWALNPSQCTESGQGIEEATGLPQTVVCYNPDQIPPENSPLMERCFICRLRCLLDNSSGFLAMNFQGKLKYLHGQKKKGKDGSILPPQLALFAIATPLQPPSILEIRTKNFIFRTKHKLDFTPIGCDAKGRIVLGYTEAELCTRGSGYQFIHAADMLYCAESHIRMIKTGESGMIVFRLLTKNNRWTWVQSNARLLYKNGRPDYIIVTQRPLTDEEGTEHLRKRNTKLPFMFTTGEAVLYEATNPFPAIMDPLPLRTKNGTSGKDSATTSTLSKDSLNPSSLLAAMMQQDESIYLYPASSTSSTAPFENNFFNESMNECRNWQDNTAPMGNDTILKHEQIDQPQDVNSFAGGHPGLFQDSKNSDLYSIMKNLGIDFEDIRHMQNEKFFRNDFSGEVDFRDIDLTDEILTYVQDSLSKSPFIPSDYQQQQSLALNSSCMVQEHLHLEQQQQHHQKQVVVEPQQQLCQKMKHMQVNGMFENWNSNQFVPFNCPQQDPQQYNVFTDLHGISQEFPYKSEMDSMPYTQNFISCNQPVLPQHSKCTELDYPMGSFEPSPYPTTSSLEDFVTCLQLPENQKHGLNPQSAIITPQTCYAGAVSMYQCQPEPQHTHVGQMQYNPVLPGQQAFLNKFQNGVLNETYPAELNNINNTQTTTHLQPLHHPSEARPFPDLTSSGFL

Compound	activation
COc1ccc(CCNc2nc(-c3cccc(NC(C)=O)c3)cs2)cc1OC	59% (active)
Cc1nc(NC(=O)c2cccc(Cl)c2)sc1-c1csc(Nc2cccc(Cl)c2)n1	85.8% (active)
CCOCCCNc1nc(-c2ccccc2)nc2ccccc12	13.5% (inactive)
COCCSc1nnc(NC(=O)c2cc(OC)c(OC)cc2[N+](=O)[O-])s1	1.43% (inactive)
Cc1ccc(C(=O)NNC(=O)c2cccs2)cc1	-3.24% (inactive)
Cc1c(C(=O)Nc2cccc(S(=O)(=O)N3CCOCC3)c2)oc2ccccc12	67.5% (active)
COc1cc(/C=N\NC(=O)c2nonc2N)c(OC)cc1Br	15.2% (inactive)
Cc1sc2ncnc(N3CCC(C(=O)Nc4nc5ccc(Cl)cc5s4)CC3)c2c1C	12.5% (inactive)
Cn1ccnc1-c1nnn(-c2ccc(F)cc2)n1	-1.09% (inactive)
COc1cccc(-c2ccc3c(c2)S(=O)(=O)c2cccc(C(=O)O)c2C3=O)c1OC	-3.31% (inactive)
Cc1cc(/C=C2/NC(=O)NC2=O)c(C)n1-c1cccnc1	26.3% (inactive)
Cc1cc([N+](=O)[O-])c(NC2CCCCC2)c([N+](=O)[O-])c1	-4% (inactive)
COc1ccc(-n2nc(C(=O)NCC(=O)N3CCN(c4ccccc4OC)CC3)c3ccccc3c2=O)c(OC)c1	3.01% (inactive)
COCCNC(=O)CSc1nc2c(n1-c1ccccc1)CCCC2	-0.48% (inactive)
Cc1[nH]c2ccccc2c1/C=N/NC(=O)CNC(=O)c1ccc2c(c1)OCO2	18.3% (inactive)
Cc1ccc(S(=O)(=O)N(C)C)cc1NC(=O)CN1c2cccc3cccc(c23)S1(=O)=O	5.14% (inactive)
Cc1cc(F)ccc1S(=O)(=O)Nc1ccc(C(=O)N(C)Cc2ccco2)cc1	-1.13% (inactive)
CCC(=O)c1ccc(OCC(=O)OCC(=O)N2CCc3ccccc3C2)cc1	-1.4% (inactive)
CCOC(=O)c1nc(-c2ccc3c(c2)OCO3)[nH]c1C	102% (active)
CC[n+]1cc(C)ccc1/C=C/c1ccc(N(C)C)cc1	-0.11% (inactive)
CCCCNC(=O)Nc1c(C)cc(SC#N)cc1C	3.18% (inactive)
Cc1ccc(C2(C(F)(F)F)N=C3Sc4cc(C)cc(C)c4N3C(=O)N2)cc1 (stereo not drawn)	70.8% (active)
CCN(CC(=O)Nc1c(F)cccc1F)C(=O)C1CCC1	-0.62% (inactive)
COc1cc(/C=C/C(=O)OCC(=O)NC2CC2)cc(OC)c1OC	1.12% (inactive)

Compound	activation
COCc1cc(C)nc(Nc2cc(C)ccc2C)c1C#N	52.2% (active)
CC(C)n1cnc2c(Nc3cccc(Cl)c3)nc(N(CCO)CCCO)nc21	95.2% (active)
CN1CCN(C(CNS(=O)(=O)c2cccs2)c2cccnc2)CC1 (stereo not drawn)	0.06% (inactive)
CC(=O)Oc1ccc2c(=O)oc(-c3ccc([N+](=O)[O-])cc3)nc2c1	14.1% (inactive)
CCCCNC(=O)CSc1nc2n[nH]c(C)c2c(=N)n1-c1cccc(Cl)c1C	13.7% (inactive)
CC(C)OCCCNC(=S)N1CCC(C(=O)c2ccc3c(c2)OCCO3)CC1	1.57% (inactive)
Cc1ccc(C(=O)OCC(=O)N2CC(C)CC(C)C2)cc1S(=O)(=O)N1CCCCC1 (stereo not drawn)	0.38% (inactive)
Cc1nonc1NC(=O)c1oc2ccccc2c1C	12.5% (inactive)
Cc1noc(C)c1C(=O)Nc1ccccn1	4.67% (inactive)
Cc1ccc(-c2nn(-c3ccccc3)cc2C(=O)NCCCN2CCCC2=O)cc1	1.15% (inactive)
Cc1cc2nc3n(c2cc1C)CC1CC(C(=O)NCCC(C)C)N(C)C31 (stereo not drawn)	2.06% (inactive)
COc1ccc(CCNC(=O)COc2ccc3c(c2)OCO3)cc1	10% (inactive)
O=C(/C(=C/c1cccc(Cl)c1)c1nc2ccccc2[nH]1)c1ccccc1	44.8% (inactive)
Nc1cccc(CCc2nc3ccccc3[nH]2)c1	6.68% (inactive)
COc1ccc(Cc2nnc(SCC(=O)Nc3ccc(C)c(Cl)c3)[nH]c2=O)cc1	-0.12% (inactive)
O=C(c1ccc2c(c1)OCO2)N1CCOCC1	0.36% (inactive)
CCCc1cc(=O)[nH]c(SCC(=O)N2C(C)CCCC2C)n1 (stereo not drawn)	0.47% (inactive)
COc1cccc(CNS(=O)(=O)c2ccc3c(c2)N(C(C)=O)CCS3)c1	7.96% (inactive)
Cc1c(CN2CC[C@@H](N3CCN(c4ccccn4)CC3)[C@H](O)C2)[nH]c2ccc(F)cc12	2.27% (inactive)
O=C(c1c(F)cccc1Cl)N1CCN(S(=O)(=O)c2ccc3c(c2)OCCCO3)CC1	-0.63% (inactive)
O=C(Nc1ccc(C2CC2(Cl)Cl)cc1)c1cccc([N+](=O)[O-])c1 (stereo not drawn)	96.3% (active)
COC(=O)c1ccc(C(NC(=O)OCc2ccccc2)/C(C)=C/[C@@H](C)C(=O)NCc2ccc(OC)c(OC)c2)cc1 (stereo partly drawn)	6.4% (inactive)
C/C=C(\C)C(=O)N1CC2(CC(c3cccc(NC(=O)CCCCC)c3)=NO2)C[C@@H]1C(N)=O (stereo partly drawn)	2.15% (inactive)
O=C1CC2(CCCC2)C(=O)N1CN1CCN(S(=O)(=O)c2ccc(F)cc2F)CC1	1.21% (inactive)
